Measurements reported in PubChem BioAssay AID493174 (National Center for Advancing Translational Sciences (NCATS), 2011).
Records with an inconclusive call do not appear. Active and inactive are the calls of the source. The call rests on the fitted dose curve; in most records, active means well fitted inhibition curve with a large enough effect; inconclusive means small, poorly fitted or top-dose-only effect; inactive means flat fitted curve, though single readings scatter.

test: Confirmatory Assay for General miRNAs Modulators and/or Inhibitors/Activators of miR-21: second round cherrypicks; conditions: HeLa miR-21 FLuc reporter, luciferase luminescence, 48 h; series mostly up to 38.3 µM
Description: MLPCN Grant: 1 R21 NS059478-01 Assay Provider: Qihong Huang, The Wistar Institute NCGC Assay Overview: MicroRNAs (miRNAs) are endogenously encoded small (~20-25 nucleotides), nonprotein-coding RNAs that are involved in post-transcriptional repression of target messenger RNAs (mRNAs) (Le and Hannon, 2004). Estimated to be involved in the regulation of 30% of all protein-coding mRNAs (Filipowicz et al., 2008), miRNAs play a significant role in many biological processes including cellular differentiation and tissue development (Ghildiyal and Zamore, 2009).
NCGC Assay Protocol Summary: Reagents: HeLa cells stably expressing firefly luciferase (FLuc) under the control of a CMV promoter (upstream) and a miR-21 binding sequence directly downstream of the gene. These cells endogenously express miR-21. Control compounds used were compound C3 (provided by collaborator), N6-phenyladenosine (MP Biomedicals, 0215379625), and DMSO. Assay Summary: 6uL of HeLa miR-21-FLuc cells in assay buffer (DMEM, Invitrogen #21063-029; 10% FBS, HyClone #SH30071.03) were dispensed at 2000cells/well (3.3 x 10^5 cells/mL) into Greiner solid-white TC-treated 1536-well plates using a Multidrop Combi (Thermo Fisher Scientific). Plates were incubated for one hour at 37 degree Celsius, 95% humidity, 5% CO2. These assay plates were then treated with 23nL of compound or DMSO using a Kalypsys pin tool, which allows for delivery of a 24-point titration of each compound to the assay plate, with a final compound concentration ranging from approximately 40uM to 5pM. Assay plates were then incubated for 48 hours. After incubation, plates were allowed to come to RT for one hour prior to delivery of 3uL of 3X luciferase detection reagent. After a 15 minute incubation to allow for cell lysis, luciferase activity was measured using a ViewLux CCD imager (PerkinElmer), with an average exposure time of 2-12 seconds. Keywords: NIH Roadmap, MLPCN, MLSMR, qHTS, miR-21, microRNA, firefly luciferase, FLuc.

SMILES	Potency
CC(=O)N1CCc2cc(CNC(=O)Cc3ccc(F)cc3)ccc21	11.3 µM (active)
Cc1ccc(NC(=O)c2ccc(-c3ccccc3)s2)cc1	5.65 µM (active)
C/C(=N/NC(=O)c1ccccc1)c1ccc(NC(=O)C(F)(F)F)cc1	inactive
CC(=O)O[C@H]1C[C@@]2(C)[C@@H](C[C@@H](O)[C@H]3[C@@]4(C)CC[C@@H](O)[C@@H](C)C4CC[C@@]32C)/C1=C(\CCC=C(C)C)C(=O)O (stereo partly drawn)	inactive
CCCOc1ccc(OC(=O)c2ccc(-c3ccc(CCC)cn3)cc2)cc1	1.26 µM (active)
COCCNC(=O)c1ccc2c(c1)ncn2-c1ccc(F)c(F)c1	22.5 µM (active)
CCC(C)C(=O)N1CCCC(c2nc(-c3cccs3)no2)C1 (stereo not drawn)	12.6 µM (active)
CCC(C)NC(=O)CCCn1c(=O)c2cccn2c2ccccc21 (stereo not drawn)	inactive
CCCCN1CCc2c([nH]c3ccccc23)C1=O	12.6 µM (active)
COC(=O)c1ccccc1NC(=O)Nc1cc(C(C)(C)C)on1	5.65 µM (active)
CCOC(=O)c1cccc(NC(=O)c2cc(CN3CCCC3)on2)c1	1 µM (active)
Cc1ccc(-c2cc(C(=O)NCC3CCCO3)no2)cc1 (stereo not drawn)	4.49 µM (active)
CC(=O)c1ccc(Oc2ncnc3c2oc2ccccc23)cc1	4 µM (active)
Cc1cc(C)c2c(N)c(C(=O)Nc3ccccc3C(F)(F)F)sc2n1	20 µM (active)
CCC(CC)C(=O)Nc1nnc(S(=O)(=O)N2CCCCCC2)s1	inactive
COc1ccc(Nc2nc(C)c3ccccc3n2)cc1	6.34 µM (active)
COc1ccccc1N1CCN(C(=O)c2nc(-c3ccc(C)cc3)n3c2CCCCC3)CC1	inactive
CN(c1ccccc1)S(=O)(=O)c1nnc(NC(=O)c2ccco2)s1	inactive
CCOC(=O)C1CCN(C(=O)c2ccc(-n3ccc4ccccc43)s2)CC1	11.3 µM (active)
CC(C)c1cc(C(=O)Nc2cccnc2)no1	3.18 µM (active)
Cc1ccccc1NC(=O)c1cc2c([nH]c1=O)CC(C)(C)CC2=O	0.711 µM (active)
O=C(Nc1sc2c(c1C(=O)NCc1ccco1)CCCC2)c1cc(=O)c2ccccc2o1	5.65 µM (active)
COc1ccc(N2C(=O)c3ccccc3NC2c2ccc(OC)c(Cn3nnc4ccccc43)c2)cc1 (stereo not drawn)	12.6 µM (active)
O=C(NC1CCCCCC1)C1CCN(C(=O)N2CCOc3ccc(Cl)cc32)CC1	inactive
Cc1cccc(NC(=O)Nc2ccc(Br)cc2)n1	2.52 µM (active)
CCC(=O)Nc1sc(C(=O)Nc2ccccc2)c(C)c1C(=O)OC	2.25 µM (active)
Cc1ccc(C(=O)Nc2ccc3c(c2)ncn3C)cc1	7.11 µM (active)
CCc1cc(C(=O)Nc2ccccc2)cs1	3.18 µM (active)
